High-throughput results as filed in PubChem.
Compounds with a hit are over-represented: about 8% of the library has one in this group of screens.
HCV inh = qHTS Assay for Inhibitors of Hepatitis C Virus (HCV); AID 651820, 2012; Huh7.5.1 HCVcc-Cre infection, luciferase reporter, 44 h; 340,000 tested, 3.4% active; Potency, µM (titrated, usually from 41.8 µM), inactives show at the top dose activity change, negative = inhibition, most hits filed as inhibitors; active means well fitted inhibition curve with a large enough effect; inconclusive means small, poorly fitted or top-dose-only effect, or another doubt; inactive means no such curve, though single readings can be large or run the other way; further: potency means the concentration at half of the fitted maximal effect; on the % scale 0 is the no-effect control and ±100 the full control effect
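Reporter virus HCVcc-Cre (~0.5 moi) infects cells exposed to compound; seeding density 1,000 cells/well with 4 h settling beforehand. Luminescence, 15 sec read, taken 44 h post-infection following a 15 min RT substrate incubation.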
LASV entry inh = qHTS for Inhibitors of binding or entry into cells for Lassa Virus; Lassa virus pseudotype entry inhibition, cell reporter; Potency, µM (highest dose often 37.9 µM), inactives show at the highest dose activity change, negative = inhibition, actives largely listed as inhibitors; 300,000 tested, 1.2% active; calls by dose curve; tested in HEK293 cells; further: potency means the concentration at half of the fitted maximal effect; on the % scale 0 is the no-effect control and ±100 the full control effect; nearly all actives have a fitted effect of over 50% in size
SARS PLP yeast = qHTS of Yeast-based Assay for SARS-CoV PLP; S. cerevisiae expressing SARS-CoV PLpro, growth rescue; Potency, µM (titrated, usually from 32.9 µM), for inactives: top-dose activity, positive = growth rescue, actives largely listed as activators; 330,000 tested, 0.19% active; calls by dose curve; further: potency means the concentration at half of the fitted maximal effect; 0% is about no effect; nearly all actives have a fitted effect of over 55% in size
FMDV inh = High Throughput Screening for Foot and Mouth Disease Virus Antivirals; FMDV antiviral cell-based qHTS; 410,000 tested, 1.2% active; Potency, µM (doses to about 57.9 µM), without a hit: top-dose activity change, negative = inhibition, usual class: inhibitors; calls by dose curve; tested in HEK293T cells; further: read-out not given here; potency means the concentration at half of the fitted maximal effect; on the % scale 0 is the no-effect control and ±100 the full control effect; nearly all actives have a fitted effect of over 45% in size
Marburg entry inh = qHTS for inhibitors of binding or entry into cells for Marburg Virus; Marburg virus pseudotyped entry inhibition, cell reporter; Potency, µM (doses to about 37.8 µM), for inactives: at the top dose activity change, negative = inhibition, most hits filed as inhibitors; 300,000 tested, 1.8% active; AID 540276, 2011; calls by dose curve; tested in HEK293 cells; further: potency means the concentration at half of the fitted maximal effect; on the % scale 0 is the no-effect control and ±100 the full control effect
HCMV antiviral = qHTS Assay for inhibitors of the human cytomegalovirus (HCMV); HFF cells, HCMV-luciferase reporter, 72 h; stronger effect = lower value; activity change, negative = inhibition, % at 57.5 µM; 410,000 tested, 4.5% active; AID 1259415, 2018; in the data active means activity change below about -60%; inconclusive means no clear call, values can overlap the other calls; inactive means above about -39%; further: on the % scale 0 is the no-effect control and ±100 the full control effect
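Inhibition of viral replication was scored as loss of reporter luminescence in HFFs infected with HCMV-luciferase (MOI 1 PFU/cell) for 72 h; compounds tested at 2 doses, normalized to buffer and Salinomycin controls.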
Starred values were filed as active, the others as inactive; ? = inconclusive; . = not tested or not shown; [ ] = another dose, or the depositor's remark.

SMILES	HCV inh	LASV entry inh	SARS PLP yeast	FMDV inh	Marburg entry inh	HCMV antiviral
CC(=O)N1CCC(=NNc2ccc(S(=O)(=O)N3CCOCC3)cc2[N+](=O)[O-])CC1	?	?	4%	-4%	16%	-27
O=C1CCC[C@H]2[C@@H](Cc3ccccc3)[C@H](NCc3cccs3)CC[C@]23CCCN13	.	.	.	.	.	20
O=C1c2ccccc2S(=O)(=O)N1Cc1nc2ccccc2s1	20%	1µM*	8%	?	?	-73*
COCCN1C(=O)c2[nH]nc(-c3ccccc3O)c2C1c1ccc(OCc2ccccc2)c(OC)c1 (stereo not drawn)	.	?	.	-4%	-9%[46.1 µM]	-103*
CC(C)Sc1ncc(Cl)c(C(=O)Nc2ccc(S(=O)(=O)N3CCCCC3C)cc2)n1 (stereo not drawn)	.	?	.	-16%	?	-7
Fc1ccccc1-n1ncc2c1ncn1nc(-c3ccccc3Cl)nc21	.	1%[46.1 µM]	.	39%	?	-2
CCOc1ccc(C(C)=O)cc1COC(=O)c1ccc2c(c1)NC(=O)CS2	3.5µM*	.	-8%	?	.	-1
Cc1ccc(/C=N/n2c(COc3ccccc3)n[nH]c2=S)s1	-12%	6.5µM*	12%	-9%	8%	-18
O=[N+]([O-])/C=C/c1cc2ccccc2[nH]1	-7%	.	-7%	?	.	3
C/[N+]([O-])=C\c1cccc(OCCN2CCN(c3ncc(C(F)(F)F)cc3Cl)CC2)c1	25µM*	-17%[46.1 µM]	-3%	?	?	-74*
COc1cc(-c2nc(SCC(=O)Nc3ccc(C)cc3)c(-c3ccc(F)cc3)[nH]2)cc(OC)c1OC	.	?	.	-26%	?	-61*
C=CCOc1ccc(CNc2ccc3[nH]c(=O)[nH]c3c2)cc1OC	-14%	?	0%	-4%	17%[46.1 µM]	11
O=C(Nc1ccc(C(=O)Nc2ccc(C(=O)Nc3ccc(S(=O)(=O)O)c4cc(S(=O)(=O)O)cc(S(=O)(=O)O)c34)cc2)cc1)Nc1ccc(C(=O)Nc2ccc(C(=O)Nc3ccc(S(=O)(=O)O)c4cc(S(=O)(=O)O)cc(S(=O)(=O)O)c34)cc2)cc1	.	.	.	-7%	.	.
C[C@@H](C(=O)Nc1ccc2c(c1)OCCO2)n1c(=O)[nH]c2ccccc2c1=O	15%	.	2%	?	.	-70*
Clc1ccc(Nc2nc(NCCN3CCOCC3)nc(N3CCOCC3)n2)cc1	-15%	?	0%	-45%	2.8µM*	.
COc1ccccc1N1CCN(C(=O)C2CCN(S(=O)(=O)c3cn(C)cn3)CC2)CC1	.	12%[46.1 µM]	.	-14%	.	-20
COc1ccc(N(C)S(=O)(=O)c2cccc(C(=O)OCC(=O)N3CC(C)CC(C)C3)c2)cc1 (stereo not drawn)	?	?	-3%	32µM*	?	-36
COc1ccc(-c2oc3cc(O)c(OC)c(O)c3c(=O)c2OC)cc1O	3%	?	.	20%	?	-62*
COc1ccc(OC)c(/C=C/C(=O)c2ccc(Cl)cc2)c1	?	4%	-13%	22µM*	-4%	-10
CCOC(=O)c1nn(-c2ccc(F)cc2)c(C)c1C(C)=O	8%	-5%	-1%	-5%	-13%	-79*
O=C(NCc1ccccc1F)c1cc2ccccn2n1	.	14%[46.1 µM]	.	67%	.	80
O=C(Nc1ccc(O)cc1)c1ccc(NC(=O)C2CCCO2)cc1 (stereo not drawn)	2%	.	0%	19%	.	-63*
O=C(O)c1ccc(Sc2nnnn2-c2ccccc2)c([N+](=O)[O-])c1	7%	-18%	-5%	4%	2%[46.1 µM]	20
CCOC(=O)c1c(C)[nH]c(C)c1S(=O)(=O)NCC(=O)Nc1ccc(C)c(N(C)C)c1	.	-12%[46.1 µM]	.	-2%	.	0
NS(=O)(=O)c1ccc(S(=O)(=O)N(CCc2ccccc2)Cc2ccccn2)cc1	14%	.	3.5µM*	-16%	.	6
SMILES	HCV inh	LASV entry inh	SARS PLP yeast	FMDV inh	Marburg entry inh	HCMV antiviral
CCOC(=O)c1c(S(=O)(=O)N2CCCC(C(=O)N3CCN(c4cccc(C)c4C)CC3)C2)c(C)n(C)c1C (stereo not drawn)	.	?	.	-9%	.	-18
c1ccc(-c2csc3ncn4nnnc4c23)cc1	9%	4%	-3%	27%	22%	-100*
COc1ccc(-n2cc(-c3ccc(OC)c(OC)c3)[nH]c2=S)cc1	?	.	-2%	-1%	.	-32
CCCCOC(=O)NS(=O)(=O)c1sc(CC(C)C)cc1-c1ccc(Cn2c(CC)nc3c(C)cc(C)nc32)cc1	13µM*	9.2µM*	9%	.	10µM*	.
Cc1cccc(NC(=O)CSc2nc(C3CC3)nc3ccccc23)c1	-18%	-10%[46.1 µM]	-1%	5%	-28%[46.1 µM]	?
CCCOC(=O)c1ccc(NC(=O)c2cc(OC)c(OC)c(OC)c2Br)cc1	7.1µM*	?	-17%	-11%	?	25
Cc1ccc(S(=O)(=O)/N=C(\N)Nc2nc(C)c3ccccc3n2)cc1	4%	1%	5%	49%	?	-9
CCOc1ccc(NC(=O)C(C)n2c(=O)cc(-c3ccccc3)c3c(C)nn(C)c32)cc1 (stereo not drawn)	.	12%[46.1 µM]	.	-14%	.	1
Cc1ccccc1-n1c(/C=C/c2ccccc2F)nc2ccccc2c1=O	.	1%[46.1 µM]	.	?	.	-85*
Cc1nc2cccc(C(=O)Oc3ccc([N+](=O)[O-])cc3)c2o1	12%	?	-3%	-21%	-10%[46.1 µM]	54
CCCOc1ccc2[nH]c(C(=O)N/N=C/c3cc(OC)c(OC)c(OC)c3)cc2c1	-13%	.	1%	-12%	.	-27
Cc1cc(C)c(S(=O)(=O)NCCc2sc3nc(-c4ccc(F)cc4)nn3c2C)c(C)c1	.	24%[46.1 µM]	.	30%	.	-60*
CN(CC(=O)Nc1cccc(F)c1)CC(=O)Nc1ccc(Cl)cc1[N+](=O)[O-]	6%	?	-4%	7%	1%[46.1 µM]	21
COc1ccc(-n2c(SCC(=O)NCc3ccc(Cl)cc3)nc3ccsc3c2=O)cc1	.	-3%[46.1 µM]	.	-10%	.	-13
CCOC(=O)c1c(-c2ccc(C)o2)csc1NC(=O)CN1CCCCC1	?	?	-3%	?	?	1
S=c1[nH]cnc2scc(-c3ccccc3)c12	-4%	-13%	?	-16%	16%	-77*
O=C(c1cccc(Cn2cccn2)c1)N1CCC(n2c(C3CCCO3)nc3cc(C(F)(F)F)ccc32)CC1 (stereo not drawn)	.	.	.	-7%	.	.
CC(NC(=O)c1cccc(S(=O)(=O)N2CCN(Cc3ccccc3)CC2)c1)c1ccc(Cl)cc1 (stereo not drawn)	?	0.89µM*	0%	-29%	?	-14
CC(C)CCC(CCN1CCOCC1)c1ccc2c(c1)OCO2 (stereo not drawn)	?	-22%	3%	-26%	12µM*	-20
COc1cccc(/C=C/C(=O)c2ccc3c(c2)OCCO3)c1OC	-11%	?	-8%	-1%	?	-96*
CCN1c2ccccc2NC2C1C(C(C)=O)C(=O)N2c1ccc(Cl)cc1 (stereo not drawn)	10µM*	?	-12%	.	?	33
Nc1ncnc(NCc2ccccc2)c1[N+](=O)[O-]	12%	5%	8%	9%	-12%	-70*
